Source: PubChem (several laboratories)
V-ATPase pH: regulators of yeast V-ATPase proton pumping, primary screen, pHLuorin cytosolic pH fluorescence; S. cerevisiae; response, % at 10 µM; 0.37% of 350,000 active; AID 504577, 2011; in the data active = response mostly above about 7.3%, no sharp cut-off; inactive = mostly below about 5.4%; also: actives read high
Yeast superoxide: reduction of superoxide in aged yeast, primary screen, HTS | S. cerevisiae aged cells, superoxide DHE fluorescence; hits give low values | superoxide response (% of plate mean), % at 10 µM | 0.18% of 330,000 active | AID 2690, 2010;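 active = superoxide response under a set limit, about three screen SD below normal, cut at about 65% in these data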;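 also: yeast aged for seven days with compound at 30 °C before DHE staining; 100% = average MFI of all compound-treated wells on the plate with controls excluded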
PERK inhibitor: block of dimerizer-induced PERK translation repression, primary screen, PERK inhibitor project, CHO PERK-DD cells, SEAP luminescence, HTS. Eukaryotic translation initiation factor 2-alpha kinase 3 (Homo sapiens), Q9NZJ5. CHO PERK-DD fusion, SEAP luminescence translation reporter. inhibition, % at 5.6 µM. 0.17% of 220,000 active. AID 1416, 2008;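 active = inhibition above the mean inhibition of all tested compounds plus 3 SD, set separately per screening campaign, cut at about 2.9% in these data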;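 also: PERK kinase domain activated by AP20187 dimerizer at 100 nM; 0% = DMSO with dimerizer and 100% = rapamycin at 8.4 µM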
NALP1 yeast inh: NALP1 inflammasome inhibitors in reconstituted yeast, colorimetric, S. cerevisiae, triplicate retest. S. cerevisiae NALP1/ASC/caspase-1 growth, X-gal OD620, 72 h. 0.61% of 280,000 active. inhibition, % at 10 µM; in the data active = inhibition mostly above about 24%, no sharp cut-off; inactive = mostly below about 32%
Rce1 inhib: yeast Rce1p protease inhibitors, primary screen, biochemical, fluorescence, cell-free homogeneous; calls only; CAAX prenyl protease 2 (Saccharomyces cerevisiae (strain ATCC 204508 / S288c)), Q03530; yeast membranes, quenched prenylated peptide cleavage fluorescence; 0.27% of 290,000 active;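 active = fall in fluorescence gain of 50% or more versus controls, with final raw signal at or below 3038400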;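 also: plate controls were neutral control wells for no effect and wells lacking membranes for full effect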
NALP3 yeast inh: NALP3 inflammasome inhibitors in reconstituted yeast, primary screen, luminescence, uHTS. Yeast reconstituted NLRP3/ASC/caspase-1, beta-gal luminescence, 24 h. inhibition, % at 10 µM. 0.39% of 330,000 active;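 active = inhibition of 50% or more; inactive = inhibition below 50%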;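 also: plate controls were induced DMSO wells for no effect and uninduced yeast grown without galactose for full effect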
Active calls of the source: *. The list is not random: actives were taken first. Their share in the collection is about 1.6%.

Screening CCCCOC(=O)CSc1nnc(-c2cc(OC)c(OC)c(OC)c2)o1 returned V-ATPase pH 2, Yeast superoxide 92, PERK inhibitor 1, NALP1 yeast inh 5, Rce1 inhib inactive and NALP3 yeast inh 7.
COc1cccc(OC)c1C(=O)Nc1nc2ccc(S(C)(=O)=O)cc2s1 was read as V-ATPase pH 4, Yeast superoxide 103, PERK inhibitor 0, NALP1 yeast inh 5, Rce1 inhib inactive and NALP3 yeast inh 6.
`COc1ccc(Nc2ccc3c(c2)=NC2(CCCCC2)[N+]=3[O-])cc1` gave V-ATPase pH -2, Yeast superoxide 113, PERK inhibitor -1, NALP1 yeast inh 40*, Rce1 inhib inactive and NALP3 yeast inh 23.
`Cc1ccc(CNC(=O)CCCCn2c(=O)[nH]c3ccsc3c2=O)cc1` gave V-ATPase pH 4, Yeast superoxide 90, PERK inhibitor 0, NALP1 yeast inh -2, Rce1 inhib inactive and NALP3 yeast inh 12.
For CSc1ccc(/C=C/C(=O)c2ccc(NC(C)=O)cc2)cc1 the results were V-ATPase pH -1, Yeast superoxide 107, PERK inhibitor -1, NALP1 yeast inh 53*, Rce1 inhib inactive and NALP3 yeast inh 22.
Screening Cc1ccc(-c2csc3nc4c5ccccc5c(NCCCN(C)C)nn4c(=O)c23)cc1 returned V-ATPase pH -5, Yeast superoxide 114, PERK inhibitor 0, NALP1 yeast inh 14, Rce1 inhib active and NALP3 yeast inh 18.
Screening Cc1ccc(S(=O)(=O)n2cccc2/C=C/[N+](=O)[O-])cc1 returned V-ATPase pH 3.
COc1ccc2nc3n(c(=O)c2c1)-c1ccccc1C(=O)NC3Cc1ccccc1 (stereo unspecified) was read as Yeast superoxide 118 and NALP3 yeast inh 19.
`Cc1ccc(S(=O)(=O)CC(=O)N2CCN(c3ccccc3F)CC2)cc1` gave V-ATPase pH 4, Yeast superoxide 105, NALP1 yeast inh 14, Rce1 inhib active and NALP3 yeast inh 5.
`Cc1nnc(SC/C=C/c2ccccc2)n(N)c1=O` gave V-ATPase pH 4, Yeast superoxide 69, PERK inhibitor 0, NALP1 yeast inh -3, Rce1 inhib inactive and NALP3 yeast inh 11.
Screening O=C(CN1CCN(c2ccccn2)CC1)Nc1ccc2ccccc2c1 returned V-ATPase pH -2, Yeast superoxide 95, PERK inhibitor 1, NALP1 yeast inh 6, Rce1 inhib inactive and NALP3 yeast inh 33.
`CCN1CCN(S(=O)(=O)c2ccc(Cl)c(C(=O)N(C)Cc3ccc(C(C)(C)C)cc3)c2)CC1` gave V-ATPase pH 2.
For Cc1nc([N+](=O)[O-])cn1CCC#N the results were V-ATPase pH -4, Yeast superoxide 112, PERK inhibitor 3.6*, NALP1 yeast inh -1, Rce1 inhib inactive and NALP3 yeast inh -6.
For C[C@@H]1CCCCO[C@@H](CN(C)C(=O)C2CCCCC2)[C@@H](C)CN([C@H](C)CO)C(=O)c2cc(NC(=O)NC3CCCCC3)ccc2O1 the results were V-ATPase pH -2.
CC(NC(=O)COC(=O)c1ccc2c(=O)n3c(nc2c1)CCCCC3)c1ccc(F)cc1 (stereo unspecified) was read as V-ATPase pH -2.
For COc1cc(C2SCC(=O)N2c2c(C)n(C)n(-c3ccccc3)c2=O)ccc1O (stereo unspecified) the results were V-ATPase pH 3, Yeast superoxide 106, PERK inhibitor -2, NALP1 yeast inh 38*, Rce1 inhib inactive and NALP3 yeast inh 4.
`CNC(=O)C[C@H]1C(=O)N(c2ccc(OC)cc2)C[C@@H]1CSC` gave V-ATPase pH 3.
CCN(CC)CCCn1c(C)cc2c(c1=O)C(c1cccc(Cl)c1)C(C#N)=C(N)O2 (stereo unspecified) was read as V-ATPase pH 36*, PERK inhibitor 0 and NALP1 yeast inh 6.
Screening COc1cccc(C(=O)NNC(=O)c2ccc3ccccc3c2O)c1 returned V-ATPase pH -2, Yeast superoxide 100, Rce1 inhib inactive and NALP3 yeast inh 9.
`COc1ccc(CN(C2CCCC2)S(=O)(=O)c2ccc(-n3cnnn3)c(OC)c2)cc1OC` gave V-ATPase pH -6, Yeast superoxide 115, PERK inhibitor -1, NALP1 yeast inh 28, Rce1 inhib active and NALP3 yeast inh 3.
Screening O=C(CC(Cc1ccccc1)C(=O)O)Nc1ccc(Cl)c(Cl)c1 (stereo unspecified) returned V-ATPase pH 3, Yeast superoxide 107, NALP1 yeast inh 9, Rce1 inhib inactive and NALP3 yeast inh 4.
N#Cc1nc(COc2ccc(Cl)cc2)oc1N1CCCCCC1 was read as V-ATPase pH 3, Yeast superoxide 89, PERK inhibitor 0, NALP1 yeast inh 9 and NALP3 yeast inh 13.
For CCN(CC)S(=O)(=O)c1cnccc1N1CCN(c2cccc(Cl)c2)CC1 the results were V-ATPase pH -2, Yeast superoxide 102, PERK inhibitor -1, NALP1 yeast inh 54*, Rce1 inhib inactive and NALP3 yeast inh 11.
Screening Cc1ccc(-n2nnnc2CNC(=O)C(=O)c2c[nH]c3ccccc23)cc1C returned V-ATPase pH -2.
For Cc1cc(NC(=O)C2CC(=O)N(c3ccc(F)cc3)C2)no1 (stereo unspecified) the results were V-ATPase pH 3, Yeast superoxide 112, NALP1 yeast inh 24, Rce1 inhib inactive and NALP3 yeast inh 15.
`CC(/C=C/c1ccco1)=N\NC(=O)CNc1ccc2ccccc2c1` gave V-ATPase pH -3, Yeast superoxide 88, PERK inhibitor 0, NALP1 yeast inh 20*, Rce1 inhib inactive and NALP3 yeast inh 17.
Screening C#CCN(C)CCCOc1ccc(Cl)cc1Cl returned V-ATPase pH -4, Yeast superoxide 98, PERK inhibitor 1, NALP1 yeast inh 56*, Rce1 inhib inactive and NALP3 yeast inh 46.
CCOc1cc(C2/C(=C(\O)c3cc(C)ccc3C)C(=O)C(=O)N2CCN(C)C)ccc1O (stereo unspecified) was read as V-ATPase pH 7, Yeast superoxide 116, PERK inhibitor 1, NALP1 yeast inh 40*, Rce1 inhib inactive and NALP3 yeast inh -4.
`O=C(CCCC(=O)N1CCCC1)N1CCCC1` gave V-ATPase pH 5, Yeast superoxide 87, NALP1 yeast inh -5, Rce1 inhib inactive and NALP3 yeast inh 19.
Screening S=c1[nH]cc(-c2ccccc2)n1-c1ccccc1Cl returned V-ATPase pH 4, Yeast superoxide 95, PERK inhibitor 0, NALP1 yeast inh 0, Rce1 inhib inactive and NALP3 yeast inh -7.
C=C(C(=O)c1ccccc1)C(NC(C)(C)C)c1ccccc1 (stereo unspecified) was read as V-ATPase pH -4.
